Experimental data taken from PubChem BioAssay (NCI).
About 83,000 compounds went through this panel and 20% of them were active in at least one assay; those are over-represented in the sample as a whole.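 The test compound was applied at a single concentration to cells in 96-well plates for 48 hours, and percent growth was recorded.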 A number with no mark means an inactive call. Activity calls are given as the source filed them. Rule for the calls: active = growth percent below 10; inactive = the rest.

Key:
Assay in all cases: NCI-60 one-dose screen, 48 h (100 = growth as untreated, 0 = no growth, -100 = all killed)
Conditions in all cases: 10 µM unless noted
SK-MEL-2 melanoma = system: SK-MEL-2 melanoma
EKVX NSCLC = system: EKVX NSCLC
SN12C renal = system: SN12C renal
UO-31 renal = system: UO-31 renal
TK-10 renal = system: TK-10 renal
ACHN renal = system: ACHN renal
CAKI-1 renal = system: CAKI-1 renal
A498 renal = system: A498 renal
CCRF-CEM leukemia = system: CCRF-CEM leukemia
MOLT-4 leukemia = system: MOLT-4 leukemia

Compound	growth (SK-MEL-2 melanoma)	growth (EKVX NSCLC)	growth (SN12C renal)	growth (UO-31 renal)	growth (TK-10 renal)	growth (ACHN renal)	growth (CAKI-1 renal)	growth (A498 renal)	growth (CCRF-CEM leukemia)	growth (MOLT-4 leukemia)
C/C(=N\O)c1ccc(Cl)cc1	120%	103%	99%	91.4%	107%	105%	96.9%	111%	118%	86.3%
O=C1c2ccc3c4c5ccc(c24)C(=O)N1CCCOCCCCOCCCNCc1ccc(cc1)CNCCCOCCCCOCCCN(C3=O)C5=O	-35.8% (active)	-63.1% (active)	-82.9% (active)	64.7%	21.6%	-65.7% (active)	-1.05% (active)	93.7%	-0.763% (active)	-12.3% (active)
CC(=O)Oc1ccc(C)cc1C	99.7%	112%	102%	85.7%	102%	101%	101%	87.4%	102%	106%
Cc1cc(N2CCN(CCNc3ccnc4cc(Cl)ccc34)CC2)nc(N2CCOCC2)n1	83.8%	65.4%	73%	43.7%	84.9%	77.3%	57.9%	45.2%	75.5%	47.6%
COc1ccc(-c2cc(-c3cc(OC)c(OC)c(OC)c3)c(C#N)c(=O)n2CCCCC(=O)NO)cc1	87.2%	65.5%	66.5%	37.8%	68.1%	56.1%	46.3%	76.7%	26.7%	27.2%
CCN1CCN(C(=O)[C@]23CCC(C)(C)C[C@@H]2C2=CC[C@@H]4[C@@]5(C)CCC(=O)C(C)(C)[C@@H]5CC[C@@]4(C)[C@]2(C)CC3)CC1	77.1%	63.3%	51.8%	34.1%	80.4%	65.7%	60%	-7.95% (active)	37.5%	10.1%
CCN(C)S(=O)(=O)Nc1cccc(Nc2ncnc3cc(NC(=O)CCl)ccc23)c1Cl	17.7%	18.4%	-27.9% (active)	-87.4% (active)	1.2% (active)	-67.8% (active)	-15.4% (active)	81.7%	5.63% (active)	5.41% (active)
CCCn1cc2c(=O)nc3sc(Cc4ccccc4)c(C)n3c2n1	93.7%	104%	104%	78.5%	92.9%	109%	87.7%	100%	92.3%	78%
N#Cc1c(-c2ccccc2)[nH]c2ncc(-c3ccccc3)n2c1=O	72.9%	75.3%	99.5%	65.4%	120%	83.4%	83.4%	102%	104%	101%
C=C(CBr)[C@@H]1CC[C@]2(C(=O)O)CC[C@]3(C)[C@H](CC[C@@H]4[C@@]5(C)CCC(=O)C(C)(C)[C@@H]5CC[C@]43C)[C@@H]12	79.7%	86.5%	72.5%	56.2%	112%	81.4%	82%	110%	50.3%	54.4%
CCC1=C[C@@H]2C[C@]3(C(=O)OC)c4[nH]c5ccccc5c4CC[N@+](CC(=O)Nc4cc5c(cc4OC)N(C)[C@H]4[C@@](O)(C(=O)OC)[C@H](OC(C)=O)[C@]6(CC)C=CCN7CC[C@]54[C@@H]76)(C2)[C@H]13	105%	105%	105%	84.4%	98.6%	106%	93.2%	121%	80.6%	108%
Nc1ncnc2c1N=C(c1ccc(Br)cc1)CC(c1cccc(Nc3ccnc4cc(C(F)(F)F)ccc34)c1)N2 (stereo not given)	68.5%	44.4%	70.6%	47.2%	102%	80%	56.2%	63%	34.3%	16.8%
O=C1c2c(c3c4ccccc4[nH]c3c3ccc4ccccc4c23)C(=O)N1CCN1CCNCC1	104%	84.7%	65.2%	56.7%	108%	-49.4% (active)	63.3%	61.2%	0.375% (active)	-20.3% (active)
CN1CCc2nc3sc(C(N)=O)c(N)c3c(-c3cccs3)c2C1	27.3%	47.7%	29.1%	4.13% (active)	43%	8.41% (active)	38.8%	-1.55% (active)	19.3%	62.1%
COc1ccc2c(c1)N(CCO)C1=C(C(=O)OC1)C2c1cccc(F)c1 (stereo not given)	31.3%	38.9%	45.2%	46.3%	61.2%	27.6%	31.3%	-4.39% (active)	9.38% (active)	16.3%
COc1ccc(OC)c(Nc2nnc(-c3ccc(O)c(OC)c3)o2)c1	96.3%	82.5%	34%	20.3%	14.8%	37.9%	30.4%	6.18% (active)	88.6%	60.8%
COC(=O)[C@@H](CCCCNC(=O)[C@]12CCC(C)(C)C[C@@H]1C1=CC[C@@H]3[C@@]4(C)C/C(=C/c5ccco5)C(=O)C(C)(C)[C@@H]4CC[C@@]3(C)[C@]1(C)CC2)NC(=O)[C@]12CCC(C)(C)C[C@@H]1C1=CC[C@@H]3[C@@]4(C)C/C(=C/c5ccco5)C(=O)C(C)(C)[C@@H]4CC[C@@]3(C)[C@]1(C)CC2	108%	105%	98.7%	79.2%	102%	107%	98.5%	116%	99.3%	97%
COc1cccc(CNc2ccc3ncnc(Nc4ccc(F)c(Cl)c4)c3c2)c1	94.9%	26%	52.8%	32.5%	29.8%	26.2%	34.6%	45.1%	75.1%	69.9%
O=S(=O)(NCCNc1nccc(-c2c(-c3ccc(F)c(O)c3)nc3occn23)n1)c1ccc(Cl)cc1	42.2%	104%	80.7%	81.6%	122%	76.5%	92.7%	97.9%	70.7%	84.1%
Cc1cc(N2CCCCC2)cc(C)c1-c1csc(NC(=O)c2ccncc2)n1	95.6%	32.9%	49.1%	36.9%	77.3%	56.8%	49.5%	42.9%	47.3%	43.7%
COc1ccc(C2=C(Br)C(=O)c3nc(C)ccc3C2=O)cc1	102%	94.4%	92.8%	69.9%	71.7%	17%	81.2%	88.7%	30.1%	41.4%
O=C1/C(=C/c2cn(-c3ccccc3)nc2-c2ccccc2)SC(=S)N1C1CCCCC1	108%	97.4%	92.9%	94.2%	117%	102%	85.2%	66.9%	107%	108%
Clc1cccc(Nc2ncnc3ccc(-c4cnc5[nH]ccc5c4)cc23)c1	81.3%	10%	77.3%	54.9%	14.4%	47.1%	49%	23.1%	66.7%	50.1%
CCN(CC)CC(O)COc1c(Br)c(Br)c(Br)c2c1OC(C)(C)C2 (stereo not given)	338%	105%	79.4%	91.2%	58.4%	97.9%	17.6%	-86.9% (active)	45.8%	22.3%
Cn1ccnc1C(=O)/C=C/c1ccc(CC(=O)Nc2cc(C(F)(F)F)cc(C(F)(F)F)c2)cc1	102%	89.8%	67.4%	63.2%	106%	84.5%	76.4%	90%	47.5%	14.7%
COC1/C=C/OC2(C)Oc3c(C)c(O)c4c(O)c(c(/C=N/Nc5ccc([N+](=O)[O-])cc5[N+](=O)[O-])c(O)c4c3C2=O)NC(=O)C(C)=C/C=C/C(C)C(O)C(C)C(O)C(C)C(OC(C)=O)C1C (stereo not given)	30.5%	45.1%	-5.59% (active)	70.2%	25.7%	28.1%	74.2%	96%	6.19% (active)	0.359% (active)
